The source of these data is PubChem BioAssay (Tox21).

SMILES strings stand for the structures. Records with an inconclusive call do not appear. Activity calls are given as the source filed them. Calls come from the whole dose curve; as a rule, active = well fitted cell-killing curve with a large enough effect in the repeat runs; inconclusive = weak or mixed curves, or effect the other way; inactive = flat fitted curve, though single readings scatter.
% is set by controls: 0 for no effect and ±100 for the full control effect; potency is the fitted concentration of half-maximal effect.

A short description of this assay: qHTS assay to identify small molecule that activate the aryl hydrocarbon receptor (AhR) signaling pathway - cell viability counter screen (AID 743086).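 For viability change, negative = cytotoxic: HepG2 liver cells carrying the AhR DRE luciferase reporter.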 Note: nearly all actives have a fitted effect of over 45% in size. The settings on record: HepG2-AhR-luc viability, CellTiter-Fluor, 24 h; series mostly up to 70.3 µM; viability change, negative = cytotoxic: at the top concentration. The procedure, abridged: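 HepG2-AhR-luc (HG2L7.5c1) cells, 4000/well, were preincubated 5 h at 37C, exposed to compound in qHTS format for 24 hr at 37C, then given CellTiter-Fluor for 30 min; viability was read as fluorescence in the reporter wells.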
(In general: qHTS replaces the single test concentration by a dilution series.)
With `CC(C)N(C(=O)SC/C(Cl)=C/Cl)C(C)C`, the “viability change, negative = cytotoxic” value was -0.84% [at 95 µM] (inactive).

In the case of `CCCCN(CCCC)C(=S)S`, the “viability change, negative = cytotoxic” value is -3.07% (inactive).

As for `O=[N+]([O-])c1ccc(CCl)cc1`, the “viability change, negative = cytotoxic” value is 10.1% (inactive).

As to `Cc1ccc(C)c2ccccc12`, the “viability change, negative = cytotoxic” value was -2.18% (inactive).

Turning to `COC(=O)c1cc(Oc2ccc(Cl)cc2Cl)ccc1[N+](=O)[O-]`, the “viability change, negative = cytotoxic” value is -2.48% (inactive).

For `CCOC(=O)CCN(SN(C)C(=O)Oc1cccc2c1OC(C)(C)C2)C(C)C`, the “viability change, negative = cytotoxic” value was -2.9% (inactive).

For `CCCCc1ccccc1`, the “viability change, negative = cytotoxic” value is 9.21% (inactive).

With `CC(C)Br`, the “viability change, negative = cytotoxic” value is 8.78% (inactive).

As to `CCOP(=S)(OCC)Oc1cc(C)nc(N(CC)CC)n1`, the “viability change, negative = cytotoxic” value was 16.8% (inactive).

For the molecule `Clc1cc(Cl)c(-c2cc(Cl)c(Cl)cc2Cl)cc1Cl`, the “viability change, negative = cytotoxic” value was 4.4% (inactive).

On to `CNC(=O)CSP(=O)(OC)OC`, for which the “viability change, negative = cytotoxic” value was 0.485% (inactive).

On to `O=S(=O)(O)F`, for which the “viability change, negative = cytotoxic” value was -0.213% [at 95 µM] (inactive).

Turning to `CC(C)=CC1C(C(=O)OC(C#N)c2cccc(Oc3ccccc3)c2)C1(C)C` (centres undefined), the “viability change, negative = cytotoxic” value is 0.459% (inactive).

Regarding `COc1ccc2[nH]cc(CCN(C(C)C)C(C)C)c2c1`, the “viability change, negative = cytotoxic” value was 5.71% [at 95 µM] (inactive).

As to `CCCCC/C=C\C/C=C\C/C=C\C/C=C\CCCC(=O)NCC(=O)O`, the viability change, negative = cytotoxic is 8.28% [at 8.47 µM] (inactive).

Take `CC1(C)C(C=C(Cl)Cl)C1C(=O)OC(C#N)c1ccc(F)c(Oc2ccccc2)c1` (centres undefined): the “viability change, negative = cytotoxic” value is 20.6% (inactive).

For `O=S1OCC2C(CO1)C1(Cl)C(Cl)=C(Cl)C2(Cl)C1(Cl)Cl` (centres undefined), the “viability change, negative = cytotoxic” value is -1.27% (inactive).

For the molecule `CN(C)c1ccc(N)cc1`, the Potency is 66.9 µM (active).

`Cc1ccn2nc(S(=O)(=O)Nc3c(F)cccc3F)nc2n1`: the “viability change, negative = cytotoxic” value is 20.1% (inactive).

For `CC(C)(C)c1ccc(OP(=O)(Oc2ccccc2)Oc2ccccc2)cc1`, the “viability change, negative = cytotoxic” value is -0.823% [at 95 µM] (inactive).

As for `ClC1=C(Cl)[C@]2(Cl)[C@@H]3[C@H]4C[C@H]([C@@H]5O[C@H]45)[C@@H]3[C@@]1(Cl)C2(Cl)Cl`, the Potency entry is “inactive”.

Consider `COC(=O)/C=C(\C)OP(=O)(OC)OC`, for which the “viability change, negative = cytotoxic” value is 10.5% (inactive).

As for `ClC1(Cl)C2(Cl)C3(Cl)C4(Cl)C(Cl)(Cl)C5(Cl)C3(Cl)C1(Cl)C5(Cl)C24Cl` (centres undefined), the “viability change, negative = cytotoxic” value was 9.7% (inactive).

Take `Cc1cnc2c(C(=O)O)c(Cl)ccc2c1`: the “viability change, negative = cytotoxic” value is 5.75% (inactive).

For the molecule `CNC(=O)Oc1cc(C)cc(C(C)C)c1`, the “viability change, negative = cytotoxic” value is 3.18% (inactive).

On to `N#Cc1ccc(N(CC(N)=O)CC(F)(F)F)cc1C(F)(F)F`, for which the “viability change, negative = cytotoxic” value is 13.1% (inactive).

Take `Cc1c([N+](=O)[O-])c(C)c([N+](=O)[O-])c(C(C)(C)C)c1[N+](=O)[O-]`: the “viability change, negative = cytotoxic” value is 2.22% (inactive).

With `Clc1ccc(C(c2ccc(Cl)cc2)C(Cl)Cl)cc1`, the Potency entry is “inactive”.

In the case of `CC(C)C(Br)C(=O)NC(N)=O` (centres undefined), the “viability change, negative = cytotoxic” value was 15.2% (inactive).

As to `CCCCC(CC)COC(=O)OOC(C)(C)C` (centres undefined), the “viability change, negative = cytotoxic” value was -0.571% (inactive).

Regarding `CCOC(=O)Cc1ccccc1`, the “viability change, negative = cytotoxic” value is -1.6% (inactive).

Consider `c1csc(-c2ccc(-c3cccs3)s2)c1`, for which the “viability change, negative = cytotoxic” value was -19.6% (inactive).

Turning to `N#CSCc1ccccc1`, the “viability change, negative = cytotoxic” value is 8.88% [at 95 µM] (inactive).

In the case of `C[C@H]1[C@H](c2ccc(Cl)cc2)SC(=O)N1C(=O)NC1CCCCC1`, the “viability change, negative = cytotoxic” value is 14.6% (inactive).

With `COc1c2c(cc3c1OCO3)CCN(C)C2`, the “viability change, negative = cytotoxic” value is 5.63% [at 32.5 µM] (inactive).

For `CNC(=O)/C=C(\C)OP(=O)(OC)OC`, the “viability change, negative = cytotoxic” value is 5.07% (inactive).

For the molecule `CSC(C)(C)/C=N/O`, the “viability change, negative = cytotoxic” value was 13.9% (inactive).

With `CCCCC(CC)COC(=O)c1ccccc1C(=O)OCC(CC)CCCC` (centres undefined), the “viability change, negative = cytotoxic” value is -4.95% (inactive).

With `NC(=O)C(Cl)Cl`, the “viability change, negative = cytotoxic” value is 5.8% (inactive).
